About 8,800 targets were measured; listed, in parts, are those with a hit and a random draw of the rest. About 0.5% of all pairs of compound and target were hits.
Legend:
Assay in all cases: log2 fold change, soluble protein after heating vs DMSO (PISA); higher = thermal stabilisation; K562 lysate, 10 uM; active = over 0.2 and 3.5 SD of the protein, either way, in both replicates (recomputed)
[1] = compound: C=CC(=O)N1CCC[C@@H](n2nc(-c3ccc(Oc4ccccc4)cc3)c3c(N)ncnc32)C1 [ibrutinib]
Method in brief: (§1)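 Quantification was by TMTpro 16plex LC-MS/MS with equalised channel sums, applied to the supernatant after 21,000xg for 90 min. Samples were crude K562 extract at 1 mg/mL protein in PBS pH 7.4 with 1 mM MgCl2, treated with 10 μM compound for 30 min, heated for 3 min across 48°C-58°C, pooled and brought to 0.5% NP-40 at 4°C. Values are log-two fold changes in thermal stability relative to solvent controls, from duplicates.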

[2] = compound: CC(=O)c1cnc2ccc(-c3cc(Cl)c(O)c(Cl)c3)nc2c1N[C@H]1CC[C@H](CN(C)C)CC1
Method in brief: as §1

[3] = compound: CC(C)(C)Cn1c(N)nc2ccc(-c3[nH]c(C(C)(C)C)nc3-c3ccc(F)cc3)nc21 [ralimetinib]
Method in brief: as §1

[4] = compound: CC(C)(O)CC(=O)NCCn1ccc2ncnc(Nc3ccc(Oc4cccc(C(F)(F)F)c4)c(Cl)c3)c21
Method in brief: as §1

[5] = compound: CC(C)C1=C2N=C(C=C(N2N=C1)NCC3=CC=CC=C3)NCCCCCCN
Method in brief: as §1

[6] = compound: CC1=C(C(CC(=O)N1)C2=CC=C(C=C2)C(F)(F)F)C(=O)NC3=C(C=C4C(=C3)C=NN4)F
Method in brief: as §1

[7] = compound: CC1=C(C2=C(C=C1)C(=O)C3=CC=CC=C3N2CCCN)C
Method in brief: as §1

[8] = compound: CC1=C(C=C(C=C1)NC(=O)C2=CC(=CC=C2)C(C)(C)C#N)NC3=CC4=C(C=C3)N=CN(C4=O)C
Method in brief: as §1

[9] = compound: CC1=C(C=C(C=C1)NC(=O)C2=CC(=CC=C2)N(C)C)NC(=O)C3=CC=C(C=C3)O
Method in brief: as §1

[10] = compound: CC1=CC=C(C=C1)SC2=C3C=C(SC3=CN=C2)C(=O)N
Method in brief: as §1

[11] = compound: CCCS(=O)(=O)Nc1ccc(F)c(C(=O)c2c[nH]c3ncc(-c4ccc(Cl)cc4)cc23)c1F [vemurafenib]
Method in brief: as §1

[12] = compound: CCCS(=O)(=O)Nc1ccc(F)c(C(=O)c2c[nH]c3ncc(Cl)cc23)c1F
Method in brief: as §1

[13] = compound: CCN(CCCOc1ccc2c(Nc3cc(CC(=O)Nc4cccc(F)c4)[nH]n3)ncnc2c1)CCOP(=O)(O)O [barasertib]
Method in brief: as §1

[14] = compound: CC[C@@H]1C(=O)N(C)c2cnc(Nc3ccc(C(=O)NC4CCN(C)CC4)cc3OC)nc2N1C1CCCC1
Method in brief: as §1

[15] = compound: CC[C@@H]1C(=O)N(C)c2cnc(Nc3ccc(C(=O)N[C@H]4CC[C@H](N5CCN(CC6CC6)CC5)CC4)cc3OC)nc2N1C(C)C [volasertib]
Method in brief: as §1

[16] = compound: CCn1c(C(=O)N(C2CC2)C2CC2)cc2c3c(ncn3C)c(Nc3cc(C)n(C)n3)nc21
Method in brief: as §1

[17] = compound: CN1CCN(CCOc2cc(OC3CCOCC3)c3c(Nc4c(Cl)ccc5c4OCO5)ncnc3c2)CC1 [saracatinib]
Method in brief: as §1

[18] = compound: CN1CCN(c2nc(C3=C(c4c[nH]c5ccccc45)C(=O)NC3=O)c3ccccc3n2)CC1 [sotrastaurin]
Method in brief: as §1

[19] = compound: CCn1cc(-c2ccnc3[nH]c(-c4cccc(CN(C)C)c4)cc23)c(-c2ccc(NC(=O)N(C)C)cc2)n1
Method in brief: as §1

[20] = compound: CN1CCC(CNc2ccc3ncc(-c4cccc(OC(F)(F)F)c4)n3n2)CC1
Method in brief: as §1

Measured: log2 fold change

MCMBP isoform 2 (UniProt Q9BTE3)
inactive: [1] -0.032 | [2] -0.055 | [3] -0.138 | [4] 0.068 | [5] 0.114 | [6] -0.111 | [7] -0.05 | [8] 0.063 | [9] 0.12 | [10] 0.005 | [11] -0.039 | [12] 0.081 | [13] -0.096 | [14] 0.059 | [15] -0.004 | [16] 0.047 | [17] -0.036 | [18] -0.015

MRPL35 (UniProt Q9NZE8)
inactive: [1] -0.019 | [2] -0.014 | [3] 0.041 | [4] 0.047 | [5] 0.013 | [6] -0.012 | [7] -0.108 | [8] -0.032 | [9] 0.032 | [10] 0.01 | [11] 0.091 | [12] -0.001 | [13] 0.021 | [15] 0.013 | [16] 0.005 | [19] -0.124 | [20] -0.011 | [17] 0.04 | [18] -0.019

LARS2 (UniProt Q15031)
inactive: [1] 0.009 | [2] 0.034 | [3] 0.026 | [4] 0.156 | [5] -0.027 | [6] 0.02 | [7] 0.063 | [8] -0.036 | [9] 0.046 | [10] 0.028 | [11] -0.015 | [12] 0.007 | [13] 0.077 | [14] -0.103 | [15] -0.081 | [16] 0.061 | [19] 0.024 | [20] -0.073 | [17] 0.029 | [18] 0.072

MARK2 (UniProt E9PC69)
inactive: [1] 0.139 | [2] -0.053 | [3] 0.014 | [4] -0.004 | [5] 0.015 | [6] -0.012 | [7] -0.063 | [8] 0.024 | [9] 0.045 | [10] 0.012 | [11] 0.015 | [12] -0.005 | [13] 0.027 | [14] 0 | [15] 0.028 | [16] -0.015 | [19] -0.013 | [20] -0.22 | [17] 0.021 | [18] -0.026

MRPL30 isoform 2 (UniProt Q8TCC3)
inactive: [1] 0.01 | [2] 0.043 | [3] 0.04 | [4] -0.084 | [5] 0 | [6] 0 | [7] -0.037 | [8] 0.02 | [9] -0.006 | [10] 0.087 | [12] 0.002 | [13] 0.002 | [14] -0.068 | [15] -0.013 | [16] -0.027 | [17] 0.01 | [18] 0.016
active: [19] 0.563 | [20] -0.434

KRIT1 (UniProt O00522)
inactive: [1] 0.089 | [2] -0.047 | [3] 0.001 | [4] -0.02 | [5] 0.045 | [6] -0.041 | [7] -0.075 | [8] 0.045 | [9] -0.011 | [10] -0.095 | [11] -0.084 | [12] 0.051 | [13] -0.084 | [14] -0.009 | [15] 0.036 | [16] -0.052 | [17] -0.103 | [18] 0.049

KIF22 (UniProt Q14807)
Chain of UniProt Q14807 (Q14807 whole entry, looked up): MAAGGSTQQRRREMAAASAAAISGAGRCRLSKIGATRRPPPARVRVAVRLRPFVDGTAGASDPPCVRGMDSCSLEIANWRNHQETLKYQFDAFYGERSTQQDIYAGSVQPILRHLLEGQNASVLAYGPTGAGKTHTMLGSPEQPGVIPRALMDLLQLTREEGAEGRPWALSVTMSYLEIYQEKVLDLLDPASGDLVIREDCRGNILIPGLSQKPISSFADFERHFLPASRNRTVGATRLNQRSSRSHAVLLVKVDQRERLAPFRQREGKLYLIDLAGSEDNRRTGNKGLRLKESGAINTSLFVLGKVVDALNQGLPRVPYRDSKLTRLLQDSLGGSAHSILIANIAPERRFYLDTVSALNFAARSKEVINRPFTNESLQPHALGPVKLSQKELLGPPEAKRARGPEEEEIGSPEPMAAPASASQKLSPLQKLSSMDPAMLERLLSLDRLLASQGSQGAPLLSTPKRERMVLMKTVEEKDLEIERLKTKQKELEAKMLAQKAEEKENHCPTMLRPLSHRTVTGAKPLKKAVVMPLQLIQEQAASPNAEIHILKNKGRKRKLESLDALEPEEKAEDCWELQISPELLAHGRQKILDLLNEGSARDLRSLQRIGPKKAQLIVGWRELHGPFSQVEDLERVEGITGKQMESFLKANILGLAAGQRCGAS
inactive: [1] 0.012 | [2] -0.02 | [3] 0.006 | [4] -0.27 | [5] 0.028 | [6] 0.016 | [7] -0.142 | [8] 0.143 | [9] -0.027 | [10] -0.117 | [11] -0.043 | [12] -0.049 | [13] 0.009 | [14] 0.088 | [15] 0.075 | [16] -0.189 | [19] -0.157 | [20] 0.308 | [17] 0.036 | [18] -0.084

MAP4K2 (UniProt Q12851)
inactive: [1] -0.036 | [2] 0.337 | [3] -0.029 | [4] 0.108 | [5] 0.04 | [7] -0.144 | [8] 0.058 | [9] 0.209 | [10] -0.207 | [11] 0.198 | [12] -0.038 | [13] 0.009 | [14] -0.009 | [15] -0.035 | [16] -0.023 | [19] -0.317 | [20] 0.105 | [17] 0.005 | [18] 0.053

KIF4A (UniProt O95239)
Chain of UniProt O95239 (O95239 whole entry, looked up): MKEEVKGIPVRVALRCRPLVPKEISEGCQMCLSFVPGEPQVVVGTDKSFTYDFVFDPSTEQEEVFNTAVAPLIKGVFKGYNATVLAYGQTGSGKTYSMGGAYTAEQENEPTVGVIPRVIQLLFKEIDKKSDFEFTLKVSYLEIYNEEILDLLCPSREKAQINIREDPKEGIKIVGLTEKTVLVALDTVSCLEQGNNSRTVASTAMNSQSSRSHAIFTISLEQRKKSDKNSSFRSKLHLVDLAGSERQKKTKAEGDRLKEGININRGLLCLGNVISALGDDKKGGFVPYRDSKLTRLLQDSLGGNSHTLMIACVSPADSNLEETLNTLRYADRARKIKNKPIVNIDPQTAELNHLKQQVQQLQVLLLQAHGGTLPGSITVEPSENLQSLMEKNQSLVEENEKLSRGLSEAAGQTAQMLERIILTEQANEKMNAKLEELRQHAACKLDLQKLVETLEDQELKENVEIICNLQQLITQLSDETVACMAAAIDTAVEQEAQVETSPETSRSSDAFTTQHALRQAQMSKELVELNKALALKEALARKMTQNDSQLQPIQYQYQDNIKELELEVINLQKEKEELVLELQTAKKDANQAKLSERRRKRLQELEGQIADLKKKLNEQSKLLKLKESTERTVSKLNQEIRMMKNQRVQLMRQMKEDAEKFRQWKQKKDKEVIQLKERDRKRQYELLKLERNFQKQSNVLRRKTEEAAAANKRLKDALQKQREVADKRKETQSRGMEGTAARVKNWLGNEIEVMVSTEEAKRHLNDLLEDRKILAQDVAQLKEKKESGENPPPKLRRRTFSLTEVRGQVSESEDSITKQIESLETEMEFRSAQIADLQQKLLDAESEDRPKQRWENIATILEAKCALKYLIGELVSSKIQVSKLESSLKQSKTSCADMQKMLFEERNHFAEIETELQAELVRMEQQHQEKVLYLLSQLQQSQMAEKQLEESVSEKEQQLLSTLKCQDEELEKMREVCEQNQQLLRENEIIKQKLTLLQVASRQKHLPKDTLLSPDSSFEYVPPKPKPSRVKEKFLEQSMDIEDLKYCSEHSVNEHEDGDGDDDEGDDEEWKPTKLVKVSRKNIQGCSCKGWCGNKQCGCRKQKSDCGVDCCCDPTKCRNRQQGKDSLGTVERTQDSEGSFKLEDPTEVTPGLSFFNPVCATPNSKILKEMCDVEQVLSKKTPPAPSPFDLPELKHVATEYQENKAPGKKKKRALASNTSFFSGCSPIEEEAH
inactive: [1] 0.011 | [2] 0.007 | [3] -0.014 | [4] 0.003 | [5] -0.002 | [6] -0.013 | [7] -0.027 | [8] 0.004 | [9] 0.056 | [10] 0.048 | [11] 0.005 | [12] 0.035 | [13] -0.02 | [14] -0.021 | [15] -0.055 | [16] 0.003 | [19] 0.013 | [20] -0.07 | [17] 0.007 | [18] -0.003

KIF2C (UniProt Q99661)
inactive: [1] 0.004 | [2] 0.014 | [3] 0.048 | [4] 0.025 | [5] -0.014 | [6] -0.005 | [7] -0.004 | [8] 0.004 | [9] 0.039 | [10] 0.016 | [11] 0.01 | [12] 0.004 | [13] 0.008 | [14] -0.058 | [15] -0.023 | [16] 0.016 | [19] 0.006 | [20] -0.015 | [17] -0.015 | [18] 0.02

LRRC7 (UniProt Q96NW7)
Chain of UniProt Q96NW7 (Q96NW7 whole entry, looked up): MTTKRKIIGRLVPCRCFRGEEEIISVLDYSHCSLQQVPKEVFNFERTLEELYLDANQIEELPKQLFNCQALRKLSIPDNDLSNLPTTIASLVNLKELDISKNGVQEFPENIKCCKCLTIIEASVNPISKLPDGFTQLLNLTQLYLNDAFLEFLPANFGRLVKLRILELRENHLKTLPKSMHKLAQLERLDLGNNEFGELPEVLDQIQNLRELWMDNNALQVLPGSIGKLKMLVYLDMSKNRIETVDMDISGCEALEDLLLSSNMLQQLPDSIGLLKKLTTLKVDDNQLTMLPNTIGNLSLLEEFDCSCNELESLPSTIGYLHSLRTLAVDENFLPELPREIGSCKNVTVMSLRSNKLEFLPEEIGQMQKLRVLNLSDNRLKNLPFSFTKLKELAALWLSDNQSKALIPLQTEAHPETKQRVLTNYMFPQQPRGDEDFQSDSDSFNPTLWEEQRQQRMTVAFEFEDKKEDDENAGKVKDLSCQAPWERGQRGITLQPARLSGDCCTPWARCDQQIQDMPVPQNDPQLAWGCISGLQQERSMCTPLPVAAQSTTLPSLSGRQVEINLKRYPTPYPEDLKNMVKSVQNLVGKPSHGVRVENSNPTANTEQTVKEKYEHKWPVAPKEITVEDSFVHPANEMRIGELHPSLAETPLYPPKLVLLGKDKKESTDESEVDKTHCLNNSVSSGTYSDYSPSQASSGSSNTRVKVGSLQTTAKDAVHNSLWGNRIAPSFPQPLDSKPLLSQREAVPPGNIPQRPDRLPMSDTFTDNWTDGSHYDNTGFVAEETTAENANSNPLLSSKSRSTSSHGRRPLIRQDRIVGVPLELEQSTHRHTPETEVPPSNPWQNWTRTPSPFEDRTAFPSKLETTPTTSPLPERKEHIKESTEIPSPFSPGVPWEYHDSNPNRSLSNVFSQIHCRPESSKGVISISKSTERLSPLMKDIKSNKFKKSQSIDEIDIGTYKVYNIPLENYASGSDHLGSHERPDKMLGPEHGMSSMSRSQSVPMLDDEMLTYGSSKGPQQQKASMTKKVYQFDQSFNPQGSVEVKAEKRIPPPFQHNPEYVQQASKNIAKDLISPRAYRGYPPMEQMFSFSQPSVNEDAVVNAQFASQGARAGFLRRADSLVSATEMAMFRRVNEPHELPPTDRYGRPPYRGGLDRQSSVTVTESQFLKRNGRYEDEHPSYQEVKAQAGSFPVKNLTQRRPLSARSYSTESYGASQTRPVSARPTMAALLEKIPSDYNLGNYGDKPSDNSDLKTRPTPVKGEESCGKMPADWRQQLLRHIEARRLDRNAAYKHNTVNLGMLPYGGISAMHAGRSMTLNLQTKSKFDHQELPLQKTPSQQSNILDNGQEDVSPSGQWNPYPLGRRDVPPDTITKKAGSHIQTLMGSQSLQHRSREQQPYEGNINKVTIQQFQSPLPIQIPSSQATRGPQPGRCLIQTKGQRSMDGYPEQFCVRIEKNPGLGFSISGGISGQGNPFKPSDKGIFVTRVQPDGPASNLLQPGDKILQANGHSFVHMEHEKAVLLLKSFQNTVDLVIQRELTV
inactive: [1] -0.081 | [2] 0.026 | [3] -0.115 | [4] -0.073 | [7] 0.041 | [8] -0.062 | [9] 0.09 | [10] 0.086 | [11] 0.112 | [12] -0.024 | [13] 0.062 | [14] 0.056 | [15] 0.047 | [16] -0.008 | [19] -0.033 | [20] -0.043 | [17] -0.044 | [18] -0.012

MON2 isoform 5 (UniProt Q7Z3U7)
Chain of UniProt Q7Z3U7 (Q7Z3U7 whole entry, looked up): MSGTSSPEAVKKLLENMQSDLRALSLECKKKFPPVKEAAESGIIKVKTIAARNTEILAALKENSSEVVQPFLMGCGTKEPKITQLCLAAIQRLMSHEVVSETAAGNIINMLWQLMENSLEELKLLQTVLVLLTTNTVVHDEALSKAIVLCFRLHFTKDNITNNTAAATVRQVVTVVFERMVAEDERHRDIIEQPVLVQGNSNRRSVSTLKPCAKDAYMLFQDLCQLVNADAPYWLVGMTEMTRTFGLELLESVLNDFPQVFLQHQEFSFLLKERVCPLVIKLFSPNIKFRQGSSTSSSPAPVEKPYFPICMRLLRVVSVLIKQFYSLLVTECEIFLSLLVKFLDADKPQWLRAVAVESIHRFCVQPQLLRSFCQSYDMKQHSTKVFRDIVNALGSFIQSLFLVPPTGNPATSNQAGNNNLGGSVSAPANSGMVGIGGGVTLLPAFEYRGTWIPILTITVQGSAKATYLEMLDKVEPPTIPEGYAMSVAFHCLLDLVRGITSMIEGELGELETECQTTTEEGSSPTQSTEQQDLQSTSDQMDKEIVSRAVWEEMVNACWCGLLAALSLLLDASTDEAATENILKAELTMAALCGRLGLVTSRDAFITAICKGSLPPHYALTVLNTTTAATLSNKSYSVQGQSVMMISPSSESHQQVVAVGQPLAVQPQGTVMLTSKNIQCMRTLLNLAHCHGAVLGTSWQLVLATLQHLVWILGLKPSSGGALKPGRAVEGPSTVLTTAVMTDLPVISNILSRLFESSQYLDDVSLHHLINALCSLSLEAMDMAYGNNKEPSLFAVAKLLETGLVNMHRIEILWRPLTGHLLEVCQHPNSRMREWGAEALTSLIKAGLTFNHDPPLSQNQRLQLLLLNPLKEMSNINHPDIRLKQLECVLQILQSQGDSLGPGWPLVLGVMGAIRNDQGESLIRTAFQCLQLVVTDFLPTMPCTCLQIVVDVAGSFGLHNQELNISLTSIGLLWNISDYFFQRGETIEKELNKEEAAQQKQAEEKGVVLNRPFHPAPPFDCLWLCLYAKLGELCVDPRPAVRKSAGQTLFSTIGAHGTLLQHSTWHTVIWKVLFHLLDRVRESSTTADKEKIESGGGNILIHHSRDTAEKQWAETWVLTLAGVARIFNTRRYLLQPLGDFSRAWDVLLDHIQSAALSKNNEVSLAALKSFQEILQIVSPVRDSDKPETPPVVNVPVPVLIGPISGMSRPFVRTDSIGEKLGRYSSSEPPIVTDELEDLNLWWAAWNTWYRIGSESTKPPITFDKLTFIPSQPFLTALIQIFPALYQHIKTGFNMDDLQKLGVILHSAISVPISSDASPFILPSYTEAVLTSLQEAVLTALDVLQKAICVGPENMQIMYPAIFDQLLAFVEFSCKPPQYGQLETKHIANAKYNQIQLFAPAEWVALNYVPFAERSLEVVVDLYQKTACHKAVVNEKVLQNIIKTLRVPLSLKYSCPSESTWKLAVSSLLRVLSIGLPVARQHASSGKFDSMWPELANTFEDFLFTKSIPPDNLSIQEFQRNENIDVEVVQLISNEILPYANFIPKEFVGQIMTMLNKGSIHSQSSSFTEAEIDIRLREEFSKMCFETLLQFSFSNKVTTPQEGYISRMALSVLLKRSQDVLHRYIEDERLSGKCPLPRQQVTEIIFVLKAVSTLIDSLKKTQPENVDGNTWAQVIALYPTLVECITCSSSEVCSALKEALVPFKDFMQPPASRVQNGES
inactive: [1] -0.027 | [2] 0.001 | [3] 0.017 | [4] -0.042 | [5] -0.02 | [6] 0.012 | [7] 0.002 | [8] 0.01 | [9] 0.025 | [10] 0 | [11] -0.015 | [12] 0.025 | [13] 0.008 | [14] -0.029 | [15] -0.04 | [16] 0.019 | [19] -0.07 | [20] 0.062 | [17] -0.006 | [18] -0.003

MRPL27 (UniProt Q9P0M9)
active: [19] 0.926
inactive: [1] -0.046 | [2] -0.057 | [3] 0.023 | [4] -0.025 | [5] 0.106 | [6] 0.002 | [7] -0.195 | [8] -0.028 | [9] 0.1 | [10] 0.079 | [12] -0.051 | [13] -0.01 | [14] 0.076 | [15] 0.017 | [16] -0.006 | [20] -0.218 | [17] 0.009 | [18] 0.05

MAP4K4 isoform 6 (UniProt O95819)
inactive: [1] 0.056 | [2] 0.001 | [3] -0.19 | [4] 0.027 | [5] -0.021 | [7] -0.127 | [9] 0.002 | [10] 0.037 | [12] 0.073 | [13] 0.06 | [14] 0.06 | [15] -0.04 | [16] -0.025 | [17] 0.006

KIF11 (UniProt P52732)
inactive: [1] 0.005 | [2] -0.003 | [3] 0.029 | [4] 0.01 | [5] 0.007 | [6] 0.005 | [7] 0.01 | [8] -0.019 | [9] 0.014 | [10] 0.015 | [11] -0.027 | [12] 0.003 | [13] 0.023 | [14] -0.011 | [15] -0.024 | [16] 0.025 | [19] -0.055 | [20] 0.018 | [17] 0.023 | [18] 0.026

MAP3K4 (UniProt Q9Y6R4)
inactive: [1] 0.046 | [2] 0.19 | [3] 0 | [4] 0.005 | [5] -0.039 | [6] -0.015 | [7] -0.012 | [8] -0.006 | [9] -0.001 | [10] -0.027 | [11] 0.006 | [12] 0.007 | [13] 0.107 | [14] 0.145 | [15] 0.167 | [16] 0.012 | [19] 0.047 | [20] 0.015 | [17] 0.005 | [18] -0.014

— the supplement of paper PMC10849652
